Results on nine compounds are retold here after PubChem BioAssay (NCI).

Compounds without any hit were thinned out: in the full panel of roughly 83,000, 20% have a hit.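 Single-dose data. Exposure time 48 hours. Values below 10 considered active.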 Unmarked numbers belong to inactive results. Activity calls are given as the source filed them.

What all share (experiment): NCI-60 one-dose screen, 48 h (100 = growth as untreated, 0 = no growth, -100 = all killed)
One test concerns HCT-15 colon. The settings on record: 10 µM unless noted.
The next test relates to HT29 colon. The settings on record: 10 µM unless noted.
The next test relates to SNB-75 CNS. The settings on record: 10 µM unless noted.
The next test concerns SNB-19 CNS. The settings on record: 10 µM unless noted.
The subject of a further test is U251 CNS. The settings on record: 10 µM unless noted.
Another test has as its system PC-3 prostate. The note with it: 10 µM unless noted.
A further test deals with SK-MEL-5 melanoma. The settings on record: 10 µM unless noted.
Another test relates to UACC-62 melanoma. The settings on record: 10 µM unless noted.
The test system of another test is SK-MEL-28 melanoma. The note with it: 10 µM unless noted.
The next test deals with SK-MEL-2 melanoma. The note with it: 10 µM unless noted.
A further test relates to SN12C renal. The note with it: 10 µM unless noted.
A further test has as its system UO-31 renal. The settings on record: 10 µM unless noted.
The subject of the next test is ACHN renal. The settings on record: 10 µM unless noted.
A further test concerns CAKI-1 renal. The note with it: 10 µM unless noted.
The next test has as its system A498 renal. The settings on record: 10 µM unless noted.
A further test concerns CCRF-CEM leukemia. The settings on record: 10 µM unless noted.
In another test the test system is MOLT-4 leukemia. The note with it: 10 µM unless noted.
A further test has as its system TK-10 renal. The note with it: 10 µM unless noted.
Another test relates to LOX IMVI melanoma. The note with it: 10 µM.
For a further test, the system named is EKVX NSCLC. The settings on record: 10 µM unless noted.

For `Oc1ccc(Nc2ccc3ccccc3c2)cc1`, the growth was 54.7% in the test with HCT-15 colon; 95.8% in the test with HT29 colon; 63.2% in the test with SNB-75 CNS; 75.5% in the test on SNB-19 CNS; 67.5% with U251 CNS; 39.2% with PC-3 prostate. Further, the growth in the test with SK-MEL-5 melanoma is 44.7%; with UACC-62 melanoma, 18%; with SK-MEL-28 melanoma it was 90.3%; in the test with SK-MEL-2 melanoma, 62.4%; in the test on SN12C renal it was 64.8%; in the test with UO-31 renal, 10.6%. Moreover, the growth in the test with ACHN renal was 18.5%; in the test on CAKI-1 renal, 8.98% (active); in the test on A498 renal, 94.1%; in the test with CCRF-CEM leukemia, 49%; in the test with MOLT-4 leukemia, 46.8%.

On to `CN(C)CCSC1=Nc2ccc(Cl)cc2C(c2ccccc2Cl)N(C)C1` (centres undefined), for which the growth was 62.5% with HCT-15 colon; 50.9% in the test with HT29 colon; 11.9% in the test on SNB-75 CNS; 63.1% in the test with SNB-19 CNS; 71.2% with U251 CNS; 48.5% in the test with PC-3 prostate. The growth in the test with SK-MEL-5 melanoma was 68.7%; with UACC-62 melanoma, 29.2%; in the test with SK-MEL-28 melanoma it was 70.9%; in the test with SN12C renal it was 63.8%; in the test with UO-31 renal, 24.5%; with TK-10 renal, 64.9%. Further, the growth in the test with ACHN renal is 74.2%; in the test with CAKI-1 renal, 20.5%; in the test with A498 renal it was 127%; in the test with CCRF-CEM leukemia it was 85.2%; in the test with MOLT-4 leukemia, 79.2%.

Take `Oc1ccc(Cl)cc1C(c1cc(Cl)ccc1O)C(Cl)(Cl)Cl`: the growth is 3.95% (active) in the test with HCT-15 colon; 4.03% (active) in the test on HT29 colon; 4.39% (active) in the test on SNB-75 CNS; 24% in the test on SNB-19 CNS; 11.8% in the test on U251 CNS; 6.26% (active) in the test on PC-3 prostate. The growth was 29.1% with SK-MEL-5 melanoma; -62.8% (active) with LOX IMVI melanoma; 38.8% in the test with SK-MEL-28 melanoma; 49.2% in the test on SK-MEL-2 melanoma; -4.47% (active) in the test on SN12C renal; 40.8% with UO-31 renal. Further, the growth in the test on TK-10 renal was 77.5%; in the test on ACHN renal, -7.96% (active); with CAKI-1 renal, 36.8%; in the test on A498 renal, 23.4%; with CCRF-CEM leukemia it was 19.1%; in the test with MOLT-4 leukemia, 2.12% (active).

Take `CC/C(=C(/CC)c1ccc(O)cc1)c1ccc(O)cc1`: the growth was 47.2% in the test on HCT-15 colon; 71.5% in the test on HT29 colon; 51.8% with SNB-75 CNS; 72.7% in the test on SNB-19 CNS; 75.4% in the test on PC-3 prostate; 21.4% in the test on SK-MEL-5 melanoma. The growth is 42.4% in the test with UACC-62 melanoma; 65.2% in the test with LOX IMVI melanoma; 60.1% in the test with SK-MEL-28 melanoma; 54.6% in the test on SK-MEL-2 melanoma; 64.7% in the test with EKVX NSCLC; 76% with SN12C renal. Also, the growth with UO-31 renal is 73.2%; in the test on ACHN renal, 67.8%; in the test on CAKI-1 renal, 45.8%; with A498 renal, 81.4%; in the test on CCRF-CEM leukemia it was 48.8%; with MOLT-4 leukemia, 39.9%.

Turning to `Cc1cc(C(=O)c2ccc(Cl)cc2)ccc1O`, the growth with HCT-15 colon is 112%; with HT29 colon it was 99.1%; in the test with SNB-75 CNS, 96%; in the test with SNB-19 CNS, 116%; in the test with U251 CNS it was 101%; in the test on SK-MEL-5 melanoma, 95.3%. Also, the growth is 89.8% in the test on UACC-62 melanoma; 99.3% with LOX IMVI melanoma; 105% with SK-MEL-28 melanoma; 125% in the test on SK-MEL-2 melanoma; 81% with EKVX NSCLC; 89.3% with SN12C renal. For the same compound, the growth was 84.7% in the test with UO-31 renal; 87% in the test on TK-10 renal; 87.3% with ACHN renal; 90.5% in the test with CAKI-1 renal; 76.1% with A498 renal; 96.9% in the test with CCRF-CEM leukemia. The growth in the test on MOLT-4 leukemia is 102%.

In the case of `CCCCCCCCCCCC[N+]1(CCCCCCCCCCCC)CCCC(C)C1` (centres undefined), the growth with HCT-15 colon was -55.6% (active); in the test with HT29 colon it was -91.8% (active); in the test on SNB-75 CNS, -88.3% (active); in the test with SNB-19 CNS, -96.5% (active); in the test on U251 CNS it was -61% (active); in the test with PC-3 prostate it was -93.7% (active). The growth is -100% (active) in the test with SK-MEL-5 melanoma; -77.9% (active) in the test with UACC-62 melanoma; -91.2% (active) in the test on SK-MEL-28 melanoma; -51.7% (active) with EKVX NSCLC; -72.4% (active) in the test with SN12C renal; -100% (active) in the test with UO-31 renal. Also, the growth is -79.3% (active) in the test on TK-10 renal; -78.5% (active) in the test with ACHN renal; -88.4% (active) in the test with A498 renal; -56.7% (active) with CCRF-CEM leukemia; -62.6% (active) with MOLT-4 leukemia.

For the compound `S=c1[nH]c2cc(Cl)ccc2s1`, the growth in the test with HCT-15 colon is 109%; in the test with HT29 colon, 102%; in the test with SNB-75 CNS it was 92.3%; in the test on SNB-19 CNS, 94%; in the test on PC-3 prostate it was 94.1%; in the test on SK-MEL-5 melanoma, 95.7%. For the same compound, the growth in the test with UACC-62 melanoma is 88.4%; with LOX IMVI melanoma, 97.6%; in the test on SK-MEL-28 melanoma it was 110%; with SK-MEL-2 melanoma, 100%; in the test on EKVX NSCLC, 102%; in the test with SN12C renal, 96.6%. The growth in the test with UO-31 renal was 66%; in the test on TK-10 renal it was 97.6%; with ACHN renal, 95.2%; in the test with CAKI-1 renal it was 92.3%; in the test with A498 renal it was 132%; in the test with CCRF-CEM leukemia it was -43.5% (active). For the same compound, in the test on MOLT-4 leukemia, the growth was 108%.

For `CN(C)c1ccc(C(C#N)(c2ccccc2)c2ccc(N(C)C)cc2)cc1`, the growth with HCT-15 colon is 71.8%; in the test on HT29 colon, 14.6%; in the test on SNB-75 CNS it was 57.1%; in the test with SNB-19 CNS it was 63.7%; in the test with U251 CNS it was 7.62% (active); in the test on PC-3 prostate, 69.4%. Also, the growth with SK-MEL-5 melanoma is 81.6%; in the test on UACC-62 melanoma, 70.5%; with SK-MEL-28 melanoma, 60.2%; in the test on SK-MEL-2 melanoma, 85.2%; with SN12C renal, 14.4%; in the test on UO-31 renal it was 53%. Also, the growth with ACHN renal is 49.3%; in the test on CAKI-1 renal, 79.4%; in the test with CCRF-CEM leukemia, 69.3%; in the test with MOLT-4 leukemia it was 68.5%.

`Nc1ccc(-c2ccc(N)c(S(=O)(=O)O)c2)cc1S(=O)(=O)O`: the growth is 118% in the test with HCT-15 colon; 109% in the test with HT29 colon; 83.1% in the test on SNB-75 CNS; 101% in the test with SNB-19 CNS; 115% in the test on U251 CNS; 101% in the test on PC-3 prostate. In addition, the growth in the test with SK-MEL-5 melanoma was 111%; with LOX IMVI melanoma, 94.4%; in the test with SK-MEL-28 melanoma, 119%; with EKVX NSCLC, 119%; in the test with SN12C renal, 102%; with UO-31 renal, 94.5%. Also, the growth was 122% in the test with TK-10 renal; 105% with ACHN renal; 123% in the test with CAKI-1 renal; 141% with A498 renal; 127% in the test on CCRF-CEM leukemia; 131% in the test with MOLT-4 leukemia.
